# ± gives the standard deviation of the averaged measurements. In all, about 33,000 sequences were measured (“E-score (rank enrichment, -0.5 to 0.5)”: median about -0.0068, highest 2% from about 0.24 on). The full list was thinned out, with the highest values kept by preference.
# Tested on: muMax20 (Max(13-93) K31hArg/K57hArg, M65Nle)
# Experiment: PBM 8-mer E-score (E-score (rank enrichment, -0.5 to 0.5)); higher = stronger preferential binding
# Protocol: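 Protein binding microarray (universal PBM chip covering all 10-mers in fixed probe flanks) with chemically synthesized human Max(13-93) bHLH-LZ analogs (not full-length Max) bearing noncanonical residues (hArg, Tha, Aib, Nle at 65) and aromatic Cys staples. Read-out per 8-mer (and its reverse complement): E-score (rank-based enrichment, -0.5 to 0.5) and Z-score of median probe intensity.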
row,Sequence,PBM 8-mer E-score
1,ACGAAAAC,0.248 ± 0.03
2,GCTAATCA,-0.0154 ± 0.012
3,GACATGGA,-0.0732 ± 0.1
4,ATTGACCG,0.0179 ± 0.099
5,ATAAACTA,0.276 ± 0.041
6,GGTCCAAC,-0.234 ± 0.16
7,ATACTATA,0.156 ± 0.08
8,CTAATATC,0.214 ± 0.06
9,GCGGCATA,-0.00641 ± 0.021
10,ATGGTAAC,0.26 ± 0.046
11,CTGGACTC,-0.0856 ± 0.022
12,CACATGGG,0.181 ± 0.052
13,ATCATGAA,0.111 ± 0.029
14,ATAAATAA,0.231 ± 0.0076
15,CTATACGA,-0.122 ± 0.029
16,CAAGCCAA,-0.034 ± 0.1
17,AAATCGCG,-0.0409 ± 0.032
18,AATGGTAG,0.0638 ± 0.072
19,AACACGTA,0.218 ± 0.0095
20,AAGTATAT,0.183 ± 0.0083
21,AACCGCAC,0.0872 ± 0.056
22,ATGCGATA,-0.0659 ± 0.018
23,AACGCCCA,-0.077 ± 0.015
24,ATACTAAC,0.164 ± 0.066
25,AGTAATAG,0.227 ± 0.078

row,Sequence,PBM 8-mer E-score
1,AAACCCAA,0.265 ± 0.0051
2,GGACTGTA,0.00313 ± 0.055
3,CATCGAGC,-0.0831 ± 0.0056
4,AATATTTC,0.209 ± 0.035
5,AACGGCCG,-0.0126 ± 0.14
6,CCGAGGAA,0.0622 ± 0.053
7,AATATTAA,0.304 ± 0.025
8,ATAATTAC,0.22 ± 0.074
9,CTACGTGA,-0.0185 ± 0.092
10,AACTTATG,0.0994 ± 0.081
11,ATCCTAAG,-0.054 ± 0.025
12,GGACGGAA,-0.0931 ± 0.17
13,AGAACGAG,0.133 ± 0.061
14,CACAGGTG,-0.0404 ± 0.033
15,AATATTAT,0.25 ± 0.026
16,AACGTTAG,0.091 ± 0.026
17,GACTCCGA,-0.155 ± 0.046
18,CCACATGA,0.225 ± 0.1
19,AAACTCCA,-0.0494 ± 0.085
20,TCACATGA,0.173 ± 0.029
21,AACAACGA,0.147 ± 0.012
22,ACCCAGTG,-0.0911 ± 0.074
23,CAATCGCG,-0.0427 ± 0.086
24,AATTAAAG,0.108 ± 0.13
25,TGCGAACA,0.109 ± 0.11

row,Sequence,PBM 8-mer E-score
1,AAGATACT,0.117 ± 0.038
2,GGAATAGA,0.0778 ± 0.075
3,TACAAAAA,0.285 ± 0.024
4,TAAAAATA,0.131 ± 0.048
5,CCCACGCA,-0.043 ± 0.11
6,AGCATTTC,0.141 ± 0.0034
7,ACCGGTGG,-0.147 ± 0.06
8,ATTTATTC,0.241 ± 0.046
9,AACAAAAT,0.275 ± 0.03
10,ATACATAA,0.255 ± 0.032
11,ACAACGAC,0.0368 ± 0.017
12,AAACCCAT,0.0906 ± 0.057
13,AGAGTTCA,-0.124 ± 0.038
14,CAACTAAG,0.0637 ± 0.092
15,CAATAACG,0.0808 ± 0.07
16,AATAGGGG,0.0563 ± 0.032
17,GTTGCGCA,-0.0795 ± 0.002
18,CCCACCCC,0.258 ± 0.018
19,CCCTCATA,0.135 ± 0.065
20,TGTTATAA,0.279 ± 0.056
21,GCATATGA,0.186 ± 0.04
22,CAGAGTGA,0.00192 ± 0.0028
23,CTGTTACA,0.0334 ± 0.0084
24,AAGATTTG,0.0326 ± 0.071
25,AATTTATA,0.247 ± 0.059

row,Sequence,PBM 8-mer E-score
1,TAAGAACA,0.239 ± 0.0029
2,CATGCAAC,0.327 ± 0.012
3,AACCACGC,-0.0767 ± 0.24
4,GCCGTACA,0.042 ± 0.14
5,CTTAATAC,0.214 ± 0.041
6,AATGTCTC,0.00715 ± 0.052
7,GATAAAAC,0.203 ± 0.078
8,CTGTGGGA,-0.0483 ± 0.025
9,CCTGTCGC,-0.224 ± 0.021
10,ATTTAATA,0.245 ± 0.097
11,GGTAGAAA,0.0368 ± 0.022
12,CACGAGCA,-0.159 ± 0.013
13,GAGCCCTA,-0.14 ± 0.018
14,ACATGAGT,0.0854 ± 0.027
15,TCCCCGCA,-0.0761 ± 0.035
16,AATGGTAC,0.0908 ± 0.11
17,AATCTTTG,0.0923 ± 0.013
18,ACGTGAGT,0.2594 ± 0.0012
19,ATAAGGAT,0.246 ± 0.039
20,CCGCGAGG,-0.191 ± 0.082
21,AGTTCACG,-0.107 ± 0.064
22,ATTATTTA,0.256 ± 0.072
23,ATACAAGC,0.243 ± 0.079
24,ACTTTCTA,0.237 ± 0.046
25,TCATGAGA,0.111 ± 0.0016

row,Sequence,PBM 8-mer E-score
1,ACGGTTCA,-0.138 ± 0.047
2,AAAGGCTA,-0.0552 ± 0.0014
3,ACGTGAAC,0.0624 ± 0.078
4,GACATCCC,-0.00641 ± 0.062
5,CTTAGTTA,0.0136 ± 0.12
6,AACATACC,0.0171 ± 0.02
7,CCGGTCGC,-0.276 ± 0.027
8,ATGTAACG,0.122 ± 0.029
9,CATGGTAG,0.0279 ± 0.022
10,GATAAACA,0.136 ± 0.05
11,ATCATAAG,0.19 ± 0.028
12,AACTCCCG,-0.034 ± 0.042
13,CCGTGTTA,0.103 ± 0.017
14,CGTTACCA,0.124 ± 0.012
15,ATTGTAAG,0.16 ± 0.042
16,GAAGCACC,-0.0676 ± 0.049
17,ATTAACAC,0.287 ± 0.029
18,CATAACGA,0.0556 ± 0.017
19,CAAAAACC,0.237 ± 0.016
20,CTACTATA,0.249 ± 0.062
21,GATCCAAC,-0.0916 ± 0.056
22,CGAAAATA,0.00928 ± 0.085
23,CATTAACA,0.22 ± 0.1
24,GGTGTGTA,0.159 ± 0.11
25,AGTAATCA,0.109 ± 0.12

row,Sequence,PBM 8-mer E-score
1,AATATTGG,0.101 ± 0.094
2,CCTTCGAC,-0.147 ± 0.0063
3,CTTTCAAC,0.0143 ± 0.071
4,CTCTAGTA,0.118 ± 0.0018
5,AAGTCCCA,0.0496 ± 0.017
6,ACTCGCGG,-0.0552 ± 0.016
7,AAACTTTA,0.2 ± 0.068
8,CGACCTGC,-0.105 ± 0.063
9,AAATACAG,0.209 ± 0.07
10,ATGTGTTA,0.276 ± 0.076
11,ATAAATTA,0.262 ± 0.08
12,AACACCAA,0.239 ± 0.018
13,CCGAAAGG,-0.0656 ± 0.13
14,CGTGGTAA,0.215 ± 0.06
15,ACTGTTCC,-0.187 ± 0.12
16,CCAGTTTA,-0.0199 ± 0.068
17,CACATGAA,0.219 ± 0.014
18,GGAGCTAA,-0.194 ± 0.096
19,CTAATACA,0.248 ± 0.047
20,ACGCGCGT,0.19 ± 0.13
21,CTTCGCAC,0.163 ± 0.037
22,AAATACAT,0.259 ± 0.061
23,GTTATTTA,0.222 ± 0.014
24,AGTGTGTG,0.0857 ± 0.065
25,GCACAACC,-0.23 ± 0.0046

row,Sequence,PBM 8-mer E-score
1,ATGCGGGG,-0.0713 ± 0.071
2,AATTGATG,0.264 ± 0.051
3,ATGTGTAA,0.204 ± 0.046
4,ACACATGG,0.271 ± 0.06
5,AACAGTAA,-0.00834 ± 0.034
6,CCTACACG,0.00955 ± 0.02
7,AGTAAACA,0.202 ± 0.092
8,TATATTAA,0.179 ± 0.025
9,GGAGGGCA,0.044 ± 0.11
10,GATAATGA,-0.00519 ± 0.014
11,GCACGTGC,0.454 ± 0.049
12,AATCAGCA,0.0143 ± 0.044
13,ATAATAAC,0.315 ± 0.034
14,ATAGTTAA,0.261 ± 0.0096
15,CTTGTATA,0.136 ± 0.16
16,GATAACGC,0.105 ± 0.11
17,CACGGTTA,0.00552 ± 0.11
18,CTTTTCAC,0.311 ± 0.078
19,AATTACAA,0.209 ± 0.066
20,AAGTGTCG,0.0406 ± 0.12
21,AAAGGCCG,0.275 ± 0.088
22,CAATTGTG,0.0641 ± 0.093
